In PubChem BioAssay (EPA / NIEHS):
Results filed as inconclusive are left out. Active and inactive are the calls of the source. The calls were made as follows, unless noted: active = hit-call score of the fitted dose curve at least 0.9, where 1 is the maximum; inactive = score below 0.9.

Key:
[1] = CCTE_Shafer_MEA_dev_firing_rate_mean: CCTE's Neural Network Formation Assay for Mean Firing Rate, Shafer Lab (AID 2284031)
In short: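 Extracellular spike frequency, AUC over DIV 5–12 recordings, in rat cortical neuron MEA cultures dosed from plating; loss direction vs DMSO.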

[2] = CCTE_Shafer_MEA_dev_active_electrodes_number: CCTE's Neural Network Formation Assay for Number of Active Electrodes, Shafer Lab (AID 2284040; active = hit-call score of the fitted dose curve at least 0.9, where 1 is the maximum;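 also: potency for loss of active electrodes versus DMSO so lower counts are hits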)
In short: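 Developing rat cortical networks on MEAs, exposed DIV 0–12. Value is the AUC of active-electrode counts (≥5 spikes/min) from days 5, 7, 9, 12, relative to DMSO.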

[3] = CCTE_Shafer_MEA_dev_burst_rate: CCTE's Neural Network Formation Assay for Burst Rate, Shafer Lab (AID 2284042)
In short: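 Primary rat cortical neurons on PEI-coated 48-well MEA plates (laminin added with cells at plating) (16 electrodes/well), exposed from plating to day 12, dosing renewed at DIV 5 and 9. Burst rate averaged over active electrodes, recorded DIV 5, 7, 9, 12, summarized as AUC; loss versus DMSO.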

[4] = CCTE_Shafer_MEA_dev_bursting_electrodes_number: CCTE's Neural Network Formation Assay for Number of Bursting Electrodes, Shafer Lab (AID 2284043; active = hit-call score of the fitted dose curve at least 0.9, where 1 is the maximum;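 also: potency is for loss of bursting electrodes relative to DMSO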)
In short: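 Rat cortical primary neurons, 48-well MEA, 16 electrodes/well; dosing DIV 0–12, re-dosed with full media change DIV 5, 9. Recordings DIV 5/7/9/12, AxIS adaptive spike detector; bursting electrode = ≥1 burst/2 min. AUC across days; loss of signal vs DMSO.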

[5] = CCTE_Shafer_MEA_dev_burst_duration_mean: CCTE's Neural Network Formation Assay for Mean Burst Duration, Shafer Lab (AID 2284045)
In short: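 Rat cortical cultures, 1.5 x 10^5 cells/well with laminin drop; continuous dosing days 0–12, media plus treatment refreshed DIV 5, 9. AxIS adaptive spike detection; mean single-electrode burst duration, AUC over four recordings, negative direction vs DMSO.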

[6] = CCTE_Shafer_MEA_dev_inter_network_spike_interval_mean: CCTE's Neural Network Formation Assay for Mean Inter-network Spike Interval, Shafer Lab (AID 2284047)
In short: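 Primary rat cortical neurons on 16-electrode MEA wells, exposed from plating day 0 through DIV 12, compound renewed at DIV 5 and 9 media changes. Mean interval between network-spike peaks recorded DIV 5, 7, 9, 12; collapsed as trapezoidal AUC, fitted downward versus DMSO.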

[7] = CCTE_Shafer_MEA_dev_network_spike_number: CCTE's Neural Network Formation Assay for Number of Network Spikes, Shafer Lab (AID 2284048);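 also: synchronized bursts across electrodes counted on days 5 7 9 12 and integrated as AUC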
In short: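 Rat cortical primary cultures on 48-well MEA (16 electrodes/well); continuous exposure DIV 0–12, full medium and treatment exchange DIV 5, 9. Readout: network spike count, AxIS adaptive detection, recordings DIV 5/7/9/12 collapsed to AUC; loss-of-signal fit, DMSO baseline.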

[8] = CCTE_Shafer_MEA_dev_network_spike_peak: CCTE's Neural Network Formation Assay for Mean Number of Electrodes in Network Spike, Shafer Lab (AID 2284049);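 also: fitted for loss of signal meaning fewer electrodes in network spikes than DMSO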
In short: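 Network-spike peak electrode count from recordings on days 5, 7, 9 and 12 was combined as trapezoidal area under the curve. Rat cortical cultures were treated continuously from plating, with compound renewed at each feed (DIV 5, 9); fits versus DMSO.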

[9] = CCTE_Shafer_MEA_dev_spike_duration_mean: CCTE's Neural Network Formation Assay for Mean Spike Duration, Shafer Lab (AID 2284051);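 also: mean network spike duration pooled as area under curve over DIV 5 to 12 recordings; potency for a decrease in mean network spike duration versus DMSO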
In short: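 Primary rat cortical neurons on 16-electrode MEA wells (PEI-coated, laminin in plating drop), exposed from plating through DIV 12 with compound renewed at DIV 5 and 9. Mean network-spike duration recorded DIV 5, 7, 9, 12; trapezoidal AUC across days, DMSO baseline.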

[10] = CCTE_Shafer_MEA_dev_network_spike_duration_std: CCTE's Neural Network Formation Assay for Standard Deviation of Network Spike Duration, Shafer Lab (AID 2284052);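 also: area under curve of spike duration SD across recording days 5 to 12; hits are decreases in network spike duration SD versus DMSO vehicle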
In short: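 Primary rat cortical neurons on PEI-coated 16-electrode MEA wells, exposed from plating day 0 through day 12 with compound renewed at DIV 5 and 9. Network spike duration SD recorded on days 5, 7, 9, 12, collapsed as trapezoidal AUC; loss-of-signal fit versus DMSO.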

[11] = CCTE_Shafer_MEA_dev_per_network_spike_spike_number_mean: CCTE's Neural Network Formation Assay for Mean Number of Spikes in a Network Spike, Shafer Lab (AID 2284053);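 also: fitted as decrease in spikes per network spike relative to DMSO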
In short: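 Primary rat cortical neurons on 48-well, 16-electrode MEA plates were exposed from plating to DIV 12, with dosing renewed on DIV 5 and 9. Spikes per network spike (0.05 s peak window) were recorded on DIV 5, 7, 9 and 12 and collapsed as trapezoidal AUC versus DMSO.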

[12] = CCTE_Shafer_MEA_dev_per_network_spike_spike_percent: CCTE's Neural Network Formation Assay for Percent of Spikes in a Network Spike, Shafer Lab (AID 2284054)
In short: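 Read-out: percent of spikes falling in a 0.05 s window at network-spike peak, from spontaneous MEA recordings on days 5, 7, 9 and 12; trapezoidal AUC; loss of signal versus DMSO. Rat cortical cultures, compound present throughout.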

[13] = CCTE_Shafer_MEA_dev_LDH: CCTE's Lactate Dehydrogenase Assay for Cytotoxicity in the Neural Network Formation Assay, Shafer Lab (AID 2284068; active = hit-call score of the fitted dose curve at least 0.9, where 1 is the maximum;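 also: exposure for twelve days from plating with re-dosing on DIV 5 and 9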)
In short: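 Primary rat cortical neurons were plated on PEI/laminin MEA plates and exposed from day 0 for twelve days, with compound renewed at DIV 5 and 9. Cytotoxicity was determined by spectrophotometric LDH assay relative to DMSO.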

[14] = CCTE_Shafer_MEA_dev_AB: CCTE's Alamar Blue Assay for Cytotoxicity in the Neural Network Formation Assay, Shafer Lab (AID 2284083; active = hit-call score of the fitted dose curve at least 0.9, where 1 is the maximum;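 also: twelve days of exposure from plating with re-dosing on DIV 5 and 9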)
In short: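 Primary rat cortical neurons on PEI-coated 48-well MEA plates, 1.5 x 10^5 cells/well in laminin drop; compound exposure from day 0 of plating for twelve days, renewed at medium changes on DIV 5 and 9. Viability read as resazurin reduction by fluorescence, relative to DMSO.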

[15] = CCTE_Shafer_MEA_dev_mutual_information_norm: CCTE's Neural Network Formation Assay for Mutual Information Normalization, Shafer Lab (AID 2284091);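 also: mutual information between electrodes summarised as area under curve across four recording days; potency is for a decrease in mutual information relative to DMSO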
In short: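 Neurons from rat cortex were seeded at 1.5 x 10^5 cells/well onto PEI-coated MEAs in a laminin drop, then exposed to compound from day 0 for twelve days. Network recordings on four days gave mutual information, summarised by AUC relative to DMSO.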

[16] = CCTE_Shafer_MEA_dev_correlation_coefficient_mean: CCTE's Neural Network Formation Assay for Mean Correlation Coefficient, Shafer Lab (AID 2284093);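 also: well mean pairwise spike train correlation integrated as AUC over recording days 5 to 12; potency fitted for loss of correlation relative to DMSO vehicle wells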
In short: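 Spontaneous activity recorded on days 5, 7, 9 and 12 post-plating; pairwise spike correlations are averaged across active electrodes and collapsed to an area-under-curve. Rat cortical cultures are dosed from plating through 12 days, with compound renewed at media changes.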

[17] = CCTE_Harrill_HTTr_Viability_MCF7: CCTE's 6-hour Cell Viability Assessment for the High-Throughput Transcriptomics (HTTr) Platform, in MCF-7 cells cultured in DMEM + 10% fetal bovine serum, Harrill Lab (AID 2284010)
In short: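 Eight-point concentration series, six-hour exposure. Propidium iodide exclusion imaged to assess membrane integrity as a cytotoxicity readout; bidirectional fitting was done with DMSO as negative control and activity baseline.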

[18] = CCTE_Harrill_HTTr_Apoptosis_MCF7: CCTE's 6-hour Apoptosis Assessment for the High-Throughput Transcriptomics (HTTr) Platform, in MCF-7 cells cultured in DMEM + 10% fetal bovine serum, Harrill Lab (AID 2284011)
In short: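 High-content imaging of CellEvent Caspase 3/7 Green signal follows a six-hour exposure, with eight concentrations per chemical. MCF-7 cells grown in DMEM plus 10% fetal bovine serum; activity fitted in both directions against DMSO.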

[19] = CCTE_Harrill_HTTr_CellCount_MCF7: CCTE's Cell Proliferation Assessment for the High-Throughput Transcriptomics (HTTr) Platform, Harrill Lab (AID 2284012; active = hit-call score of the fitted dose curve at least 0.9, where 1 is the maximum;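 also: count of Hoechst-stained nuclei per well by high-content imaging in MCF-7 cells; cells exposed to compound for six hours; intended direction is loss of nuclei count meaning fewer cells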)
In short: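 For this full-screen endpoint, MCF-7 cultures received eight compound dilutions for six hours. Well nuclei counts from Hoechst imaging were analyzed relative to DMSO.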

Measured: AC50

NCCc1cc(O)c(O)cc1O
active: [2] 4.79 µM | [4] 4.29 µM | [8] 6.57 µM | [9] 5.15 µM | [11] 4.47 µM | [12] 10.1 µM | [13] 6.82 µM | [14] 9.87 µM | [15] 3.2 µM | [16] 5.28 µM
inactive: [1] | [3] | [5] | [6] | [7] | [10]

CCCCOC(=O)N(C)SN(C)C(=O)Oc1cccc2c1OC(C)(C)C2
inactive: [17] | [18] | [19]

[Cl-].[Cl-].[Cl-].[Pr+3]
inactive: [17] | [18]

O=C1CCO1
inactive: [17] | [18] | [19]
